Most compounds without a hit are left out; they make up all but 5.9% or so of the library.
HSF1 inh: HSF1 inhibitors in luciferase reporter cells, primary screen, cell-based, NIH3T3, luminescence; activity change, negative = inhibition, % at 7.5 µM (by protocol); NIH3T3-HGL HSE-luciferase, MG132-induced, luminescence 8 h; active compounds read low; AID 2098, 2009; 300,000 tested, 0.77% active;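 active means more than half of replicate wells show activity change below -50%, luminescence cut by over half; inconclusive means some wells, but at most half, below -50%; inactive means no replicate well below -50%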;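 further: luciferase reports HSF-1 transcriptional activity via heat shock element; 0% = median of DMSO wells and -100% = zero luminescence signal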
DAX1 inh: DAX1 (NR0B1) inhibitors, primary screen, cell-based, HEK293, Gal4-DAX1, luciferase luminescence | Nuclear receptor subfamily 0 group B member 1 (Homo sapiens), P51843 | HEK293 Gal4-DAX1 luciferase reporter | inhibition, % at 6.75 µM | 340,000 tested, 0.99% active;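 active means inhibition above the mean over all tested compounds plus 3 SD, cut at about 4.2% in these data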;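 further: 0% = DAX1-transfected cells with DMSO and 100% = empty-vector control cells with DMSO; inhibition shows as a rise in luminescence from relieved DAX1 repression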
Target sequence (P51843 207-470 limits assumed): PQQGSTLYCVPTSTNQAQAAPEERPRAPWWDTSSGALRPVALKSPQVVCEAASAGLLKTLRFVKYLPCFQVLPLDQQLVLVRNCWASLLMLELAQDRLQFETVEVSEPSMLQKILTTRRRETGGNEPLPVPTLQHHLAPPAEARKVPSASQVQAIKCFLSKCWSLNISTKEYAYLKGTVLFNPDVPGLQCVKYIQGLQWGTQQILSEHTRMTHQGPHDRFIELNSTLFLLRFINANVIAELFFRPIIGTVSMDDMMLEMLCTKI
HSP90 refold inh: HSP90 inhibitors, primary screen, cell lysate, luminescence. Heat shock protein HSP 90 (rabbit reticulocyte lysate; luciferase refolding). Rabbit reticulocyte lysate, luciferase refolding luminescence, 3 h. inhibition, % at 5.6 µM. 290,000 tested, 0.91% active;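 active means inhibition above the screen-wide mean plus 3 SD, computed separately per campaign, cut at about 16% in these data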;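 further: 0% = DMSO wells and 100% = 60 µM geldanamycin wells; inhibitors lower the luminescence because luciferase stays unfolded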
HSF-1 act: HSF-1 activators, primary screen, NIH3T3-HGL cells, MG132 stress, luminescence, single point | NIH3T3-HGL HSF-1 luciferase reporter, 8 h; 100% = twice DMSO control signal | activation, % at 9 µM | 300,000 tested, 1.7% active | AID 504408, 2011;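 active means mean replicate activation of at least 50% with a set share of replicates each reaching 50%; inconclusive means only one of those two conditions met; inactive means mean below 50% and too few replicates reaching it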;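 further: 0% = median of the neutral control wells and 100% = twice that signal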
AHR activator: AHR activators, primary screen, cell-based, luminescence, luciferase reporter, human | Aryl hydrocarbon receptor (Homo sapiens), P35869 | 320,000 tested, 2.5% active | AHR-responsive luciferase reporter cells | AID 2796, 2010 | activation, % at 5 µM; in the data active means activation above about 47%;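 further: 0% = vehicle wells and 100% = reference agonist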
GAA850 FXN act: FXN promoter activators, primary screen, cell-based, luciferase luminescence, HEK293 lucGAA850 | HEK293 lucGAA850 FXN promoter luciferase reporter, 24 h; percent of 10 µM SAHA response | activation, % at 6 µM | 360,000 tested, 0.56% active;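 active means activation above the average of all compounds screened plus 3 SD, cutoff fixed separately per campaign, cut at about 7.5% in these data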;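 further: 0% = DMSO wells and 100% = 10 µM SAHA wells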
Active calls of the source: *; ? = inconclusive; . = no result given.

SMILES	HSF1 inh	DAX1 inh	HSP90 refold inh	HSF-1 act	AHR activator	GAA850 FXN act
Cc1c(=O)n(OCc2cccc(F)c2)c2ccccc2[n+]1[O-]	-7	-1	-1	-3	84*	-2
Cc1cccc(NC(=O)CSc2nc3c([nH]c4ccccc43)c(=O)n2C)c1	6	-1	-1	0	35	-2
CN(C)c1cccc(CNC(=O)c2csc(COCCO)n2)c1	.	.	.	.	.	-1
N#CCCn1nc(-c2ccccc2)cc1Nc1ccccc1NC(=O)c1cccs1	7	-1	3	4	49*	-2
CSCCC(NS(=O)(=O)c1cccc(C(F)(F)F)c1)C(=O)N(C)CCOc1ccc(Cl)cc1 (stereo unspecified)	34	0	.	65*	7	0
O=C(CSc1ccc(-c2cccnc2)nn1)N1CCCc2ccccc21	2	.	5	2	48*	.
Cc1nnc(SCC2=C(C(=O)O)N3C(=O)C(NC(=O)c4cccc(F)c4F)C3SC2)s1 (stereo unspecified)	24	0	3	63*	3	-2
COc1cc(C(=O)N/N=C2\CCS(=O)(=O)c3ccc(F)cc32)cc(OC)c1OC	6	2	-1	-4	6	0
O=C(Nc1nc(-c2ccccn2)cs1)c1cc(Cl)ccc1[N+](=O)[O-]	34	-3	2	70*	16	-4
Cc1ccc(NC(=O)Nc2cccs2)c(Cl)c1	-38	-1	2	-45	23	0
Cc1ccc(CCNC(=O)C2CCCN(S(=O)(=O)N3CC(C)CC(C)C3)C2)cc1 (stereo unspecified)	7	0	-2	19	1	1
C=CCN1C(=O)c2ccccc2NC1c1cc(Br)cs1 (stereo unspecified)	6	-1	-4	11	5	-4
Cc1[nH]nc2c1C(c1ccco1)C(C#N)=C(N)O2 (stereo unspecified)	8	0	-3	-9	-1	-1
CCCN1CCN(C(=O)C2CCN(c3ncnc4c3nc3n4CCCCC3)CC2)CC1	-4	0	-1	-6	1	-2
CCOC(=O)c1ccc(NC(=S)NC(=O)C2CCCC2)cc1	-74*	0	2	-80	1	2
O=C(NNC(=S)NC(=O)c1sc2ccccc2c1Cl)c1ccc(Cl)cc1	2	1	3	-1	110*	2
Cc1ccc(C)c(NC(=O)CCc2nnc3ccc(NCc4ccco4)nn23)c1	-66*	0	-1	-73	3	1
CCCNC(=O)C1(C)CCCN(C(=O)Cc2ccc(OC)c(OC)c2)C1 (stereo unspecified)	.	.	.	.	.	-1
O=C(CSc1cn[nH]n1)Nc1ccc(Cl)cc1Cl	4	-1	2	-4	0	-3
O=C1Nc2ccc(C(=O)O)c(O)c2C1=O	.	-1	.	.	.	-3
Brc1ccc(OCCOc2cccc3cccnc23)cc1	30	0	-2	67*	6	5
Cn1c(=O)c2nc(SCCO)n(C)c2n(C)c1=O	.	-1	.	.	.	0
Cc1ccc(OC(=O)c2ccc(S(=O)(=O)N(C)C)cc2)c(-n2nc3ccccc3n2)c1	33	4.3*	3	43	20	4
O=S(=O)(Nc1cc(S(=O)(=O)N2CCOCC2)ccc1NCC1CCCO1)c1ccccc1 (stereo unspecified)	.	0	.	.	0	0
Cc1ccc(C(=O)/C=C/N(C)C)o1	7	0	2	10	0	2
CN(C)c1ccc(C2Nc3ccccc3C(=O)N2CCCN2CCOCC2)cc1 (stereo unspecified)	-68*	-1	4	-74	6	-1
Brc1cnc2nc(SC/C=C/c3ccccc3)[nH]c2c1	50	1	4	62*	3	2
Fc1ccc2cc(-c3cccnc3)ncc2c1	.	3	.	.	17	2
O=C(CN1CCN(Cc2ccccc2)C1=O)NCc1ccc(Cl)cc1	-2	-1	3	-1	3	0
COc1ccc(-c2cn3c(C)c(C(=O)NC(C)(C)C)sc3n2)cc1	16	2	45*	29	55*	5

Screens (PubChem BioAssay)
